Key:
Format in all cases: functional
Plasmodium falciparum [1] = experiment: GSK_TCMDC: Inhibition of Plasmodium falciparum 3D7 in whole red blood cells, using parasite LDH activity as an index of growth. Test compounds present at 2uM
Plasmodium falciparum [2] = experiment: GSK_TCMDC: Inhibition of Plasmodium falciparum Dd2 in whole red blood cells, using parasite LDH activity as an index of growth. Test compounds present at 2uM
HepG2 = experiment: GSK_TCMDC: Percent inhibition of human HepG2 cell line. Test compounds present at 10uM.

SMILES | Inhibition (Plasmodium falciparum [1]) [%] | Inhibition (Plasmodium falciparum [2]) [%] | Inhibition (HepG2) [%]
CCOc1cc(C=Cc2nc(O)c3ccccc3n2)cc(Cl)c1O | 83 | 90 | 25
CCCCCN1CCCC1CNS(=O)(=O)c1ccc(C(=O)Nc2cccc(C(F)(F)F)c2)cc1.O=C(O)C(F)(F)F (stereo not drawn) | 95 | 0 | 16
Cc1ccc(Nc2nc(C)cc(Nc3cccc(NS(C)(=O)=O)c3)n2)cc1 | 96 | 8 | 0
CC(C)Cc1nc(N2CCOCC2)c2nnn(Cc3ccccc3)c2n1 | 98 | 76 | 7
Cc1cc(N[C@@H](CC(C)C)C(=O)NC2CCCC2)nc(NCCc2ccc(F)cc2)n1.O=C(O)C(F)(F)F | 100 | 47 | 15
CO[C@H](C)[C@H](NC(=O)[C@H](CC(C)C)[C@H](CCC(F)(F)F)N(O)C=O)C(=O)Nc1nccs1 | 99 | 96 | 0
CC(C)(C)c1nn(-c2ccc(Cl)cc2)c2[nH]c(=O)c(CNCc3ccc4c(c3)OCO4)cc12 | 100 | 98 | 15
CC(=O)N[C@@H]1c2cc(C(C)=O)ccc2OC(C)(C)[C@@H]1O | 97 | 3 | 15
COc1ccc2nccc([C@@H](O)CN3CCC(NC(=O)/C=C/c4cc(F)cc(NC(C)=O)c4)CC3)c2c1 | 97 | 49 | 7
COc1cccc(OC(C)(C)c2nc(N[C@@H](C)c3ccccc3)c3cn[nH]c3n2)c1 | 89 | 69 | 44
CCC(CC)n1c(C)cc2c3c(N)nc(N)nc3ccc21 | 95 | 95 | 61
Cc1cc(NC(=O)NCCN2CCC(NS(=O)(=O)c3ccccc3F)CC2)c2ccccc2n1 | 81 | 44 | 0
O=C(NC1CCN(Cc2ccccc2)CC1)c1ccc(-c2nc3cc(Cl)c(F)cc3[nH]2)s1 | 100 | 99 | 28
COc1cccc(C(O)CNc2ccnc(Nc3ccc(Cl)cc3)n2)c1 (stereo not drawn) | 99 | 46 | 31
Cc1cc(CN2CCCN(c3ccc4c(c3)CCN(Cc3ccc(-c5ncc[nH]5)cc3)CC4)CC2)n(C)n1 | 86 | 8 | 5
CN1CCN(c2ccc(Nc3ncc(Cl)c(Nc4cccnc4C(N)=O)n3)cc2)CC1.Cl | 95 | 97 | 99
CN1CCC(N2CCN(Cc3cccc(-c4cccc(-c5nc6ccccc6[nH]5)c4)c3)CC2)CC1.O=C(O)C(F)(F)F | 100 | 100 | 19
COc1ccc(C(=O)C2CC2CN(C)CCC(O)c2ccc(Cl)c(Cl)c2)cc1 (stereo not drawn) | 94 | 86 | 24
Cc1cccc(OCC(=O)Nc2cccc(NC(=O)COc3cccc(C)c3)n2)c1 | 98 | 30 | 0
Fc1ccc2[nH]c(-c3ccc(-c4ccc(CNCC5CCCO5)cc4)cc3)nc2c1.O=C(O)C(F)(F)F (stereo not drawn) | 100 | 100 | 26
CSc1nnc2n(Cc3ccccc3)c(=O)c3c(n12)-c1ccccc1CC31CCCCC1 | 93 | 0 | 0

SMILES | Inhibition (Plasmodium falciparum [1]) [%] | Inhibition (Plasmodium falciparum [2]) [%] | Inhibition (HepG2) [%]
COc1ccc(-c2cc(Nc3nc(-c4cccc(Cl)c4)nc4ccccc34)ccn2)cc1 | 100 | 17 | 3
CN(C)CCCOc1c(C(C)(C)C)cc(-c2cc(C(C)(C)C)c(OCCCN(C)C)c(C(C)(C)C)c2)cc1C(C)(C)C | 100 | 99 | 25
Cc1cc(=O)c2cc(Oc3cccc(OC(F)(F)F)c3)ccc2[nH]1 | 90 | 80 | 9
COc1cc(OC)cc(-c2nc3ccc(OCCN(C)C)c(C#N)c3[nH]2)c1 | 99 | 25 | 4
Cc1cc(N[C@@H](Cc2ccccc2)C(=O)NCCOc2ccccc2)nc(NCc2ccccc2C)n1.O=C(O)C(F)(F)F | 100 | 80 | 32
CCCCNCc1ccc(-c2nc(CN(Cc3ccc(Cl)c(Cl)c3)S(=O)(=O)c3ccc(NC(C)=O)cc3)cs2)cc1.O=C(O)C(F)(F)F | 96 | 20 | 30
CNC(=O)c1ccccc1Nc1nc(Nc2ccc(C(=O)O)cc2)ncc1Cl.Cl | 92 | 92 | 60
CS(=O)(=O)Nc1ccc(OCCCCCCOc2ccc(NS(C)(=O)=O)cc2)cc1 | 93 | 82 | 3
COc1ccc2c(=NN=Cc3ccccc3Cl)cc(C)[nH]c2c1 | 100 | 99 | 5
CCn1c(-c2nonc2N)nc2c(-c3cc4ccccc4s3)ncc(C(=O)N3CCC(N)C3)c21.O=C(O)C(F)(F)F (stereo not drawn) | 98 | 66 | 99
CC(C)(C)OC(=O)NCc1ccc(Nc2nnc(-c3ccc(OCC(=O)NCc4ccc(C(C)(C)C)cc4)c([N+](=O)[O-])c3)o2)cc1 | 96 | 82 | 10
Clc1ccc2c(NCCc3ccccn3)ccnc2c1 | 92 | 72 | 13
CC(C)(C)SCC(O)Cn1c2ccc(Br)cc2c2cc(Br)ccc21 (stereo not drawn) | 87 | 79 | 4
O=C(/C=N/O)Nc1ccccc1[N+](=O)[O-] | 99 | 0 | 0
CC[C@@H]([C@@H](Cc1cc2ccccc2s1)C(=O)N[C@@H](CCCCNC(=O)OCc1ccccc1)C(=O)Nc1ccccn1)N(O)C=O | 96 | 70 | 36
COc1ccc2nccc([C@@H](O)CN3CCC(NC(=O)c4ccc(Cl)c(Cl)c4)CC3)c2c1 | 96 | 57 | 21
CCC(C)CN1C(=O)C(c2ccccc2)(c2ccccc2)N=C1N.O=CO (stereo not drawn) | 98 | 79 | 11
O=C(Cc1cccc(O)c1)Nc1ccc(-c2cccc(-c3nc4cc(C(F)(F)F)ccc4[nH]3)c2)cc1 | 86 | 1 | 14
O=C(/C=C/c1cccc(C(F)(F)F)c1)NCCCCCN1CCC(c2c[nH]c3ccccc23)CC1 | 90 | 14 | 70
Cc1cc(-c2ccc(NC(=O)c3coc4ccc(N5CC(C)N(C)C(C)C5)cc34)cc2C)cc(C)n1.Cl (stereo not drawn) | 94 | 62 | 13
COc1ccc2nccc([C@@H](O)CN3CCC(NCc4cc5c(Cl)cc(Cl)cc5[nH]4)CC3)c2c1.O=C(O)C(=O)O | 100 | 86 | 93

SMILES | Inhibition (Plasmodium falciparum [1]) [%] | Inhibition (Plasmodium falciparum [2]) [%] | Inhibition (HepG2) [%]
O=C(Nc1cccc(OC2CCN(Cc3ccsc3)CC2)c1)c1ccc(C(F)(F)F)cc1.O=C(O)C(F)(F)F | 98 | 5 | 25
COc1ccc(-c2ccc(Nc3cccc(S(=O)(=O)CCN4CCC(CCN(C)C)CC4)c3)nc2)cn1 | 100 | 9 | 44
COc1ccc(Cn2c(SCc3ccc(C)cc3)nc3cc(OC)c(OC)cc3c2=N)cc1Cl | 92 | 7 | 50
CN=c1nc(NN=Cc2ccccc2Cl)[nH]c(=Nc2cccc(C(F)(F)F)c2)[nH]1.Cl | 84 | 0 | 12
c1ccc2sc(Sc3ncnc4sccc34)nc2c1 | 100 | 100 | 7
O=S(=O)(Nc1ccc(CCN2CCC(N3CCCCC3)CC2)cc1)c1ccc2ccccc2c1 | 100 | 80 | 44
Cc1cc(=NN=Cc2ccc(Cl)cc2)c2cccc(C)c2[nH]1 | 100 | 47 | 0
Nc1c(Cl)cc(C(O)CNCCCCCOCCc2ccc3occc3c2)cc1Cl (stereo not drawn) | 99 | 74 | 0
Cc1nc2nc(N)nc(N)c2c(C)c1Cc1ccc(C#N)cc1.Cl | 96 | 4 | 69
COc1cccc2cc(C(=O)N[C@@H](CC(C)C)C(=O)N[C@H](C=NN3CCCC3=O)Cc3ccccc3)oc12 | 96 | 80 | 5
O=C(Cc1ccc(Nc2nccc(Nc3cccc4[nH]ncc34)n2)cc1)Nc1ccc(C(F)(F)F)cc1 | 100 | 69 | 12
CCc1c(CCNCCc2cccc(CCNCCc3ccc(OC)c(OC)c3CC)c2)ccc(OC)c1OC.Cl | 81 | 67 | 100
C=CCn1c(Sc2ccc(C#N)c([N+](=O)[O-])c2)nnc1-c1ccc(OC)cc1 | 96 | 74 | 0
C[C@H](Cc1ccc(OCCCCCCOc2ccc(C[C@@H](C)NC[C@H](O)c3cccc(Cl)c3)cc2)cc1)NC[C@H](O)c1cccc(Cl)c1.Cl | 99 | 99 | 99
CC(C)(C)c1ccc(C(=O)Nc2ccc(NC(=O)c3ccc([N+](=O)[O-])o3)cc2)cc1 | 81 | 4 | 0
COc1ccc(OCC(=O)Nc2nc(-c3ccc(OC)cc3)c(C)s2)cc1 | 100 | 87 | 0
COc1ccc2nccc([C@@H](O)CN3CCC(NCCOc4ccc(F)cc4[N+](=O)[O-])CC3)c2c1.O=C(O)C(=O)O | 99 | 92 | 8
CCN(CC)CCN(Cc1ccc(-c2ccc(C(F)(F)F)cc2)cc1)C(=O)Cn1c(CCc2cccc(F)c2F)nc(=O)c2cc(F)c(F)cc21.O=C(O)C(O)C(O)C(=O)O | 100 | 56 | 41
O=C(Nc1ccc(OC2CCN(Cc3ccccc3)C2)c(Cl)c1)c1ccc(F)cc1.O=C(O)C(F)(F)F (stereo not drawn) | 90 | 87 | 7

Source: ChEMBL document CHEMBL1157539, “Thousands of chemical starting points for antimalarial lead identification” (Nature, 2010)
